# Measurements reported in PubChem BioAssay (NCI).
# The panel holds about 79,000 compounds, 15% with a hit somewhere; the sample as a whole holds those more often. Active and inactive are the calls of the source. Rule as the data show it: active = growth inhibition above about 70%; inactive = the rest.
# Columns and labels:
# [1] = NCI Yeast Anticancer Drug Screen. Data for the mec2-1 strain (AID 157); conditions: S. cerevisiae mec2-1 strain, stronger effect = higher value
# Method in brief: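 Test agents were screened against the mec2-1 yeast strain, with defined DNA repair or cell cycle alteration. Growth was scored as inhibition against vehicle-only controls.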
# [2] = NCI Yeast Anticancer Drug Screen. Data for the rad14 strain (AID 159);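 also: 0% = growth of vehicle-treated control cultures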; conditions: S. cerevisiae rad14 strain growth inhibition, stronger effect = higher value
# Method in brief: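 Here, inhibition of yeast growth was measured after compound exposure, using a strain with a genetic defect in DNA damage repair and vehicle-treated cultures as the reference.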
# [3] = NCI Yeast Anticancer Drug Screen. Data for the sgs1 mgt1 strain (AID 161);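 also: 0% = growth of cultures given vehicle only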; conditions: S. cerevisiae sgs1 mgt1 strain, stronger effect = higher value
# Method in brief: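 Genetically altered yeast, compound exposure, growth inhibition relative to vehicle.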
# [4] = NCI Yeast Anticancer Drug Screen. Data for the CLN2oe strain (AID 163);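 also: 0% = growth of vehicle-only control cultures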; conditions: S. cerevisiae CLN2oe strain, stronger effect = higher value
# Method in brief: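 Here, growth inhibition in a cell-cycle-altered yeast strain after compound exposure was quantified against vehicle control growth.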
# [5] = NCI Yeast Anticancer Drug Screen. Data for the cln2 rad14 strain (AID 165);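 also: 0% = growth equal to vehicle treated cultures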; conditions: S. cerevisiae cln2 rad14 strain, stronger effect = higher value
# Method in brief: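 Growth of compound-exposed yeast (cln2 rad14 genotype) measured and expressed as inhibition relative to vehicle.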
# [6] = NCI Yeast Anticancer Drug Screen. Data for the bub3 strain (AID 167); conditions: S. cerevisiae bub3 mutant strain, stronger effect = higher value
# Method in brief: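 Whole-cell yeast assay. The mutant strain was incubated with compounds, and growth inhibition was determined by comparison with vehicle-treated cells.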
# [7] = NCI Yeast Anticancer Drug Screen. Data for the wt2 strain (AID 169);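 also: 0% = growth of vehicle-treated yeast cultures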; conditions: S. cerevisiae wt2 strain growth inhibition, stronger effect = higher value
# Method in brief: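 Genetically defined yeast strains from a DNA-repair/cell-cycle panel were used. Compound-exposed yeast growth was measured, and the inhibition was calculated relative to vehicle treatment.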
# [8] = NCI Yeast Anticancer Drug Screen. Data for the mlh1 strain (AID 171);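 also: 0% = growth of vehicle-treated control cultures of the same strain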; conditions: S. cerevisiae mlh1 strain growth inhibition, stronger effect = higher value
# Method in brief: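 Here the genetically defined yeast mutant is grown with each compound, and the extent to which its growth falls below that of vehicle-exposed cells is reported.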
# [9] = NCI Yeast Anticancer Drug Screen. Data for the mlh1 rad18 strain (AID 175); conditions: S. cerevisiae mlh1 rad18 strain growth inhibition, stronger effect = higher value
# Method in brief: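 In this whole-cell yeast screen, a strain with altered DNA damage repair is challenged with compound, and its growth is measured against matched vehicle-treated controls.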
# [10] = NCI Yeast Anticancer Drug Screen. Data for the rad18 strain (AID 177); conditions: S. cerevisiae rad18 mutant growth inhibition, stronger effect = higher value
# Method in brief: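 Screen uses a yeast strain with a defined lesion in DNA damage repair; compound effect is read as loss of growth compared to untreated vehicle cultures.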
# [11] = NCI Yeast Anticancer Drug Screen. Data for the rad52 strain (AID 147);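 also: 0% = growth of vehicle-treated control cultures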; conditions: S. cerevisiae rad52 mutant growth inhibition, stronger effect = higher value
# Method in brief: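 Measured: yeast growth inhibition. System: strain with a defined DNA damage repair alteration. Reference: vehicle-treated control cultures.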
# [12] = NCI Yeast Anticancer Drug Screen. Data for the wt1 strain (AID 149);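 also: 0% = growth of vehicle-treated wt1 cultures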; conditions: S. cerevisiae wt1 strain (SPY 50644) growth inhibition, stronger effect = higher value
# Method in brief: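 Measured: growth of wt1 yeast under compound versus vehicle treatment, reported as inhibition.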
# [13] = NCI Yeast Anticancer Drug Screen. Data for the rad50EPP+ strain (AID 151);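 also: 0% = growth of vehicle-treated control cultures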; conditions: S. cerevisiae rad50 mutant strain, stronger effect = higher value
# Method in brief: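 One strain with a rad50 alteration (rad50EPP+) was compound-treated, its growth then compared to that of vehicle controls.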
# [14] = NCI Yeast Anticancer Drug Screen. Data for the mgt1 strain (AID 153); conditions: S. cerevisiae mgt1 mutant growth inhibition, stronger effect = higher value
# Method in brief: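 After exposure of the mgt1 yeast mutant to compound, growth was measured and reported as inhibition compared with vehicle controls.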
# [15] = NCI Yeast Anticancer Drug Screen. Data for the rad50 strain (AID 155);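 also: 0% = growth of vehicle-only cultures of the same strain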; conditions: S. cerevisiae rad50 strain growth inhibition, stronger effect = higher value
# Method in brief: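 Growth of the mutant yeast was measured after compound exposure and referenced to vehicle-treated cultures.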
# [16] = at 5.0 µM (retest, dose inferred, filed as 0.5)
# [17] = at 50.0 µM (retest, dose inferred, filed as 5.0)
compound,measurement,setting,value
CC1=C(C(=O)NCc2ccccc2)C(c2ccccc2)C(C(=O)NCc2ccccc2)=C(C)N1,growth inhibition,[1]; [16],11% (inactive)
same,growth inhibition,[1]; at 11.0 µM,-3% (inactive)
same,growth inhibition,[1]; at 33.0 µM,18% (inactive)
same,growth inhibition,[1]; [17],81% (active)
same,growth inhibition,[1]; at 50.0 µM,93.3% (active)
same,growth inhibition,[1]; at 100.0 µM,94% (active)
same,growth inhibition,[2]; at 1.2 µM,1% (inactive)
same,growth inhibition,[2]; at 3.7 µM,4% (inactive)
same,growth inhibition,[2]; at 11.0 µM,6% (inactive)
same,growth inhibition,[2]; at 33.0 µM,16% (inactive)
same,growth inhibition,[2]; at 100.0 µM,92% (active)
same,growth inhibition,[3]; [16],-1% (inactive)
same,growth inhibition,[3]; [17],82% (active)
same,growth inhibition,[3]; at 50.0 µM,70.7% (active)
same,growth inhibition,[4]; at 1.2 µM,-5% (inactive)
same,growth inhibition,[4]; at 3.7 µM,1% (inactive)
same,growth inhibition,[4]; at 11.0 µM,-2% (inactive)
same,growth inhibition,[4]; at 33.0 µM,4% (inactive)
same,growth inhibition,[4]; at 100.0 µM,63% (inactive)
same,growth inhibition,[5]; [16],-7% (inactive)
same,growth inhibition,[5]; [17],51% (inactive)
same,growth inhibition,[5]; at 50.0 µM,11.4% (inactive)
same,growth inhibition,[6]; at 1.2 µM,-1% (inactive)
same,growth inhibition,[6]; at 3.7 µM,1% (inactive)
same,growth inhibition,[6]; [16],6% (inactive)
same,growth inhibition,[6]; at 11.0 µM,0% (inactive)
same,growth inhibition,[6]; at 33.0 µM,45% (inactive)
same,growth inhibition,[6]; [17],84% (active)
same,growth inhibition,[6]; at 50.0 µM,87.8% (active)
same,growth inhibition,[6]; at 100.0 µM,94% (active)
same,growth inhibition,[7]; at 1.2 µM,-1% (inactive)
same,growth inhibition,[7]; at 3.7 µM,7% (inactive)
same,growth inhibition,[7]; at 11.0 µM,-3% (inactive)
same,growth inhibition,[7]; at 33.0 µM,10% (inactive)
same,growth inhibition,[7]; at 100.0 µM,91% (active)
same,growth inhibition,[8]; at 1.2 µM,-4% (inactive)
same,growth inhibition,[8]; at 3.7 µM,-3% (inactive)
same,growth inhibition,[8]; at 11.0 µM,-3% (inactive)
same,growth inhibition,[8]; at 33.0 µM,8% (inactive)
same,growth inhibition,[8]; at 100.0 µM,96% (active)
same,growth inhibition,[9]; [16],4% (inactive)
same,growth inhibition,[9]; [17],82% (active)
same,growth inhibition,[9]; at 50.0 µM,93.1% (active)
same,growth inhibition,[10]; at 1.2 µM,2% (inactive)
same,growth inhibition,[10]; at 3.7 µM,3% (inactive)
same,growth inhibition,[10]; at 11.0 µM,7% (inactive)
same,growth inhibition,[10]; at 33.0 µM,60% (inactive)
same,growth inhibition,[10]; at 100.0 µM,96% (active)
CCOC(=O)C(C(=O)OCC)=P(c1ccccc1)(c1ccccc1)c1ccccc1,growth inhibition,[11]; at 1.2 µM,0% (inactive)
same,growth inhibition,[11]; at 3.7 µM,0% (inactive)
same,growth inhibition,[11]; at 11.0 µM,2% (inactive)
same,growth inhibition,[11]; at 33.0 µM,0% (inactive)
same,growth inhibition,[11]; at 100.0 µM,95% (active)
same,growth inhibition,[12]; at 1.2 µM,0% (inactive)
same,growth inhibition,[12]; at 3.7 µM,1% (inactive)
same,growth inhibition,[12]; at 11.0 µM,1% (inactive)
same,growth inhibition,[12]; at 33.0 µM,-3% (inactive)
same,growth inhibition,[12]; at 100.0 µM,93% (active)
same,growth inhibition,[13]; at 1.2 µM,-2% (inactive)
same,growth inhibition,[13]; at 3.7 µM,-3% (inactive)
same,growth inhibition,[13]; at 11.0 µM,-2% (inactive)
same,growth inhibition,[13]; at 33.0 µM,-1% (inactive)
same,growth inhibition,[13]; at 100.0 µM,3% (inactive)
same,growth inhibition,[14]; at 1.2 µM,0% (inactive)
same,growth inhibition,[14]; at 3.7 µM,3% (inactive)
same,growth inhibition,[14]; at 11.0 µM,1% (inactive)
same,growth inhibition,[14]; at 33.0 µM,-6% (inactive)
same,growth inhibition,[14]; at 100.0 µM,78% (active)
same,growth inhibition,[15]; at 1.2 µM,-58% (inactive)
same,growth inhibition,[15]; at 3.7 µM,0% (inactive)
same,growth inhibition,[15]; [16],-2% (inactive)
same,growth inhibition,[15]; at 11.0 µM,-3% (inactive)
same,growth inhibition,[15]; at 33.0 µM,-3% (inactive)
same,growth inhibition,[15]; [17],36% (inactive)
same,growth inhibition,[15]; at 50.0 µM,12.4% (inactive)
same,growth inhibition,[15]; at 100.0 µM,96% (active)
same,growth inhibition,[1]; at 1.2 µM,0% (inactive)
same,growth inhibition,[1]; at 3.7 µM,-1% (inactive)
same,growth inhibition,[1]; [16],1% (inactive)
same,growth inhibition,[1]; at 11.0 µM,0% (inactive)
same,growth inhibition,[1]; at 33.0 µM,0% (inactive)
same,growth inhibition,[1]; [17],16% (inactive)
same,growth inhibition,[1]; at 50.0 µM,12.1% (inactive)
same,growth inhibition,[1]; at 100.0 µM,98% (active)
same,growth inhibition,[2]; at 1.2 µM,0% (inactive)
same,growth inhibition,[2]; at 3.7 µM,2% (inactive)
same,growth inhibition,[2]; at 11.0 µM,5% (inactive)
same,growth inhibition,[2]; at 33.0 µM,6% (inactive)
same,growth inhibition,[2]; at 100.0 µM,93% (active)
same,growth inhibition,[3]; [16],-10% (inactive)
same,growth inhibition,[3]; [17],60% (inactive)
same,growth inhibition,[3]; at 50.0 µM,47% (inactive)
same,growth inhibition,[4]; at 1.2 µM,0% (inactive)
same,growth inhibition,[4]; at 3.7 µM,-1% (inactive)
same,growth inhibition,[4]; at 11.0 µM,-1% (inactive)
same,growth inhibition,[4]; at 33.0 µM,-2% (inactive)
same,growth inhibition,[4]; at 100.0 µM,84% (active)
same,growth inhibition,[5]; [16],0% (inactive)
same,growth inhibition,[5]; [17],-3% (inactive)
same,growth inhibition,[5]; at 50.0 µM,-2.05% (inactive)
same,growth inhibition,[6]; at 1.2 µM,-1% (inactive)
same,growth inhibition,[6]; at 3.7 µM,1% (inactive)
same,growth inhibition,[6]; [16],-3% (inactive)
same,growth inhibition,[6]; at 11.0 µM,1% (inactive)
same,growth inhibition,[6]; at 33.0 µM,-3% (inactive)
same,growth inhibition,[6]; [17],19% (inactive)
same,growth inhibition,[6]; at 50.0 µM,5% (inactive)
same,growth inhibition,[6]; at 100.0 µM,93% (active)
same,growth inhibition,[7]; at 1.2 µM,-2% (inactive)
same,growth inhibition,[7]; at 3.7 µM,-3% (inactive)
same,growth inhibition,[7]; at 11.0 µM,-4% (inactive)
same,growth inhibition,[7]; at 33.0 µM,-9% (inactive)
same,growth inhibition,[7]; at 100.0 µM,95% (active)
same,growth inhibition,[10]; at 1.2 µM,1% (inactive)
same,growth inhibition,[10]; at 3.7 µM,7% (inactive)
same,growth inhibition,[10]; at 11.0 µM,16% (inactive)
same,growth inhibition,[10]; at 33.0 µM,12% (inactive)
same,growth inhibition,[10]; at 100.0 µM,95% (active)
